Shown are actives, neighbours in structure and some others; about 3% of the full set was active somewhere.
Glyco luc inh: blocks N-linked glycosylation in D54 reporter cells; D54 ERlucT glycosylation luciferase reporter, 24 h; percent of 100 nM tunicamycin response; reporter increase, % at 12.5 µM; actives 0.23% (n = 360,000);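 active = mean luciferase reporter signal, scaled so untreated is 0 and the glycosylation-blocking control 100, at or above a set limit in every replicate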;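 also: luciferase carries N-glycosylation sites so blocking glycosylation raises the light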
esBAF inh: blocks esBAF chromatin remodeling in mouse ES cells | Bmi1-luciferase knock-in reporter, 24 h; 100% = twice the neutral-well signal | reporter increase, % at 12.5 µM | actives 2% (n = 350,000); in the data active = activation above about 40%;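 also: a rise in the Bmi1 reporter signal indicates esBAF inhibition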
MITF TRPM1 HTS: MITF TRPM1 promoter activation in melanoma cells | actives 0.75% (n = 300,000) | SK-MEL-5 TRPM1-promoter luciferase, 24 h; % of positive control, neutral wells = 0 | activation, % at 12.5 µM | AID 588334;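 active = mean activation of at least 80% with every replicate also reaching 80%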
Wnt act: Wnt/beta-catenin pathway activation. Wnt/beta-catenin reporter cell assay, activator, plate reader. activation, % at 9.35 µM. actives 1.2% (n = 300,000). AID 743398; in the data active = activation above about 30%, passing the limit was not always enough
Vif inh: inhibitors of HIV Vif; HEK293T cells, Vif self-association by quenched fluorescence, imaging, 24 h; inhibition, % at 7.49 µM; actives 0.35% (n = 340,000); AID 602346; in the data active = inhibition above about 50%, passing the limit was not always enough
PfHsp90 yeast 2: growth inhibition of yeast expressing Plasmodium Hsp90 | inhibition, % at 9.4 µM | S. cerevisiae expressing PfHsp90, BacTiter-Glo ATP, 48 h; yeast lacking PDR1 and PDR3 efflux regulators | actives 0.32% (n = 310,000);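 active = every replicate shows inhibition above about 80%, whatever the replicate mean, limit read from the data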
Each line names hits and unclear results; the compound was inactive in the other large screens.

O=C(Nc1ccc(Oc2cccnc2)cc1)c1ccccc1F	esBAF inh 60.3
CCNC(=O)c1cc2c(=O)n3cccc(C)c3nc2n(Cc2ccc(C)cc2)c1=N	none (no result: Wnt act)
COc1ccc(Nc2nc(-c3c[nH]c4ccccc34)cs2)cc1	Wnt act 40 (no result: esBAF inh)
O=C(NCCO)c1ccc2c3n(nc2c1)-c1ccccc1CO3	Wnt act 36.5
Cc1ccc(Nc2cccc(C(F)(F)F)c2)nn1	none (no result: esBAF inh)
O=C(Nc1cccnc1)c1cc2c(s1)-c1ccccc1OC2	none
CCc1cc(Cn2nc(-c3ccccc3C)cc2C(=O)O)on1	none (no result: PfHsp90 yeast 2)
COc1ccc(C#Cc2ccc([C@H]3[C@H]4CN(Cc5ccccc5F)CCCCN4[C@H]3CO)cc2)cc1	none (no result: Glyco luc inh, MITF TRPM1 HTS, Wnt act, Vif inh, PfHsp90 yeast 2)
Cc1nc2ccc(NC(=O)Cc3c(F)cccc3Cl)cc2s1	MITF TRPM1 HTS 108.0, Wnt act 39.1 (no result: esBAF inh)
Cc1cccc(-n2ncc3c(NC(C)C)ncnc32)c1	none
CSc1nc2ccc(NC(=O)c3ccc(=O)[nH]c3)cc2s1	none
CCOc1cc(/C=C2/COc3ccccc3C2=O)ccc1OCC(=O)N(C)C	none (no result: esBAF inh)
CCCc1cc(C(=O)NCCc2ccccc2)no1	esBAF inh 50 (no result: MITF TRPM1 HTS)
Cc1cccc(Nc2nc(-c3ccc(O)c(O)c3)cs2)n1	esBAF inh 93.2, Vif inh 63.9 (no result: MITF TRPM1 HTS)
CN(C)/C=C/C(=O)c1ccc2noc(-c3ccc(F)cc3)c2c1	none
O=c1[nH]c(NNC(=S)NCc2ccccc2)nc2c1C1(CCCCC1)Cc1ccccc1-2	none (no result: Wnt act, PfHsp90 yeast 2)
Cc1cc(C(=O)COc2ncnc3sccc23)c(C)n1C	esBAF inh 55 (no result: Wnt act, Vif inh)
COc1ccc(NC(=O)c2ccco2)cc1NC(=O)c1cccnc1	none (no result: Wnt act, PfHsp90 yeast 2)
CCOC(=O)Cc1csc(NC(=O)c2sc3nc4ccc(C)cc4cc3c2N)n1	none (no result: MITF TRPM1 HTS, Wnt act)
c1ccc(Oc2cccc(OCCn3cncn3)c2)cc1	none (no result: esBAF inh)
COc1cccc(NC(=O)Nc2cc(C)ccc2OC)c1	none (no result: esBAF inh)
O=C(NC(=S)Nc1ccc(NC(=O)c2cccs2)cc1)c1ccco1	none
NS(=O)(=O)c1ccc(NC(=O)COC(=O)c2ccc3c(c2)OCCO3)cc1	none (no result: PfHsp90 yeast 2)
Cn1nc(-c2ccc(S(N)(=O)=O)s2)cc1C(F)(F)F	none
Cc1ccc(NC(=O)Nc2nnc(-c3ccccc3F)s2)cc1	Wnt act 33 (no result: esBAF inh)
Cc1cc(C)c2c(N)c(C(=O)Nc3ccccc3Cl)sc2n1	none (no result: esBAF inh, MITF TRPM1 HTS, PfHsp90 yeast 2)
CN(C)C(=O)c1ccc(-c2cc(C(F)(F)F)nn2C)s1	Wnt act 33 (no result: esBAF inh, MITF TRPM1 HTS, PfHsp90 yeast 2)
C[C@@H]1CN([C@H](C)CO)C(=O)c2ccccc2-c2ccccc2CO[C@@H]1CN(C)S(=O)(=O)c1ccccc1	none (no result: Glyco luc inh, MITF TRPM1 HTS, Wnt act, Vif inh, PfHsp90 yeast 2)
OC(c1ccc(F)c(F)c1)c1nc(-c2cnc3ccccc3c2)cs1 (stereo unspecified)	esBAF inh 51 (no result: MITF TRPM1 HTS, PfHsp90 yeast 2)
Cc1ccc(/C=C2\OC(=O)c3ccccc32)cc1	esBAF inh 73.4
CC1CCCN(S(=O)(=O)c2cc(C(=O)NCc3ccco3)ccc2Cl)C1 (stereo unspecified)	none
C[C@H](CO)N1C[C@H](C)[C@@H](CN(C)S(=O)(=O)c2ccc(F)cc2)OCCCC[C@H](C)Oc2ccc(NS(C)(=O)=O)cc2C1=O	none (no result: Glyco luc inh, MITF TRPM1 HTS, Wnt act, Vif inh, PfHsp90 yeast 2)
COc1ccc(N2CCN(C(=O)CCC(=O)N3CC(C)Oc4ccc(C)cc43)CC2)cc1 (stereo unspecified)	none (no result: MITF TRPM1 HTS)
CC(=O)Nc1ccc(Sc2ccc([N+](=O)[O-])o2)cc1	Vif inh 116.4 (no result: PfHsp90 yeast 2)
OC(c1ccc(F)c(F)c1)c1nc(-c2ccccc2)cs1 (stereo unspecified)	none (no result: MITF TRPM1 HTS, PfHsp90 yeast 2)
O=C(/C=C/Nc1ccc([N+](=O)[O-])cc1Br)c1cccc2ccccc12	MITF TRPM1 HTS 115, Wnt act 48 (no result: esBAF inh)
S=C(NCc1ccccn1)Nc1ccc(Cl)cc1Cl	esBAF inh 49.4 (no result: Wnt act)
COc1ccccc1Cc1c(-c2ccccc2)nc2ccc(Br)cn12	esBAF inh 52.0 (no result: MITF TRPM1 HTS, Vif inh, PfHsp90 yeast 2)
COc1cccc(NC(=O)NC2CCCCCCC2)c1	MITF TRPM1 HTS 89
Cc1sc(NC(=O)C2CCCCC2)c(C#N)c1-c1ccccc1	esBAF inh 92.8, Wnt act 42.2 (no result: Vif inh)
CN(C)c1cccc(C(=O)OCC(=O)N(Cc2ccccc2)C2CCS(=O)(=O)C2)c1 (stereo unspecified)	esBAF inh 46 (no result: PfHsp90 yeast 2)
Nc1ccc(N=Nc2ccccc2)c(N)n1	MITF TRPM1 HTS 94
O=C(C[C@@H]1CC[C@@H]2[C@H](COC[C@@H](O)CN2C(=O)c2ccncc2)O1)NCc1cc(F)cc(F)c1	none (no result: Glyco luc inh, MITF TRPM1 HTS, Wnt act, Vif inh, PfHsp90 yeast 2)
Clc1cc(Cl)c2nc(N3CCCC3)sc2c1	Wnt act 36 (no result: esBAF inh)
Cc1onc(-c2ccccc2)c1-c1ccnn1C(=O)NC(C)C	none
CCOc1ccc(N(CC(=O)Nc2ccc(OC)cc2)S(C)(=O)=O)cc1	none (no result: MITF TRPM1 HTS)
Cc1ccc(-c2ccc(NC(=O)C3C4C=CC(C4)C3C(=O)O)cc2)o1 (stereo unspecified)	esBAF inh 58.8 (no result: MITF TRPM1 HTS, Wnt act)
COc1ccc(NC(=O)Cc2ccsc2)cc1S(=O)(=O)N1CCCCC1	none
CCc1nnc(NC(=O)c2sc3nc4cc(C)ccc4cc3c2N)s1	esBAF inh 49.1, Vif inh 169.7 (no result: MITF TRPM1 HTS, Wnt act)
CCOC(=O)CSc1nnc(NC(=O)NC(C)C)s1	none (no result: esBAF inh)
COc1ccccc1-c1cc(C(=O)Nc2cccnc2)no1	none (no result: Wnt act)
COc1ccccc1NC(=O)C(=O)NCC1CCCN1S(=O)(=O)c1cccs1 (stereo unspecified)	none
C[C@H](CO)N1C[C@H](C)[C@H](CN(C)C(=O)CC2CC2)Oc2ncc(C#CCC3CCCC3)cc2C1=O	none (no result: Glyco luc inh, MITF TRPM1 HTS, Wnt act, Vif inh, PfHsp90 yeast 2)
Cc1cccc(Nc2nc3c(s2)CCCC3)c1	MITF TRPM1 HTS 102.8, Wnt act 65.4 (no result: esBAF inh)
O=C(Nc1ccc(NC(=O)c2cccs2)cc1)c1ccccc1	esBAF inh 48
O=C(NC(=S)Nc1cccc(O)c1)C1CCCCC1	esBAF inh 42 (no result: PfHsp90 yeast 2)
CC12CCC(C/C1=N/NC(=O)Nc1ccccc1)C2(C)C (stereo unspecified)	none (no result: esBAF inh, Vif inh)
CCc1ccc2c(COC(=O)c3n[nH]c4ccccc34)cc(=O)oc2c1	esBAF inh 77 (no result: MITF TRPM1 HTS, Wnt act, PfHsp90 yeast 2)
Cc1ccc(CNC(=O)c2cc(-c3ccccc3)nn2Cc2cc(C)no2)cc1	esBAF inh inconclusive, MITF TRPM1 HTS 125
Cn1ccsc1=NC(=O)c1cccc(OC(F)F)c1	esBAF inh 53
Cn1nc(-c2ccc(Cl)cc2)cc1NC(=O)CC(C)(C)CC(=O)O	Wnt act 41 (no result: esBAF inh, MITF TRPM1 HTS, PfHsp90 yeast 2)
O=[N+]([O-])c1ccccc1/C=N/N1CCN(c2ccccn2)CC1	esBAF inh 60 (no result: MITF TRPM1 HTS, PfHsp90 yeast 2)
Cc1oc2c(cc(NS(=O)(=O)c3ccc(F)cc3)c3ccccc32)c1C(=O)O	none
O=C(O)c1ccccc1Nc1cc(Cl)c2nonc2c1[N+](=O)[O-]	none
COc1ccc(-c2n[nH]c3c2CN(C(=O)c2ccc(OC)c(OC)c2)CC3)cc1	Glyco luc inh 39
COc1ccc(C(=S)NC2CCCCC2)cc1	esBAF inh 50 (no result: Wnt act)
CC(=O)N1N=C(c2ccc(C)cc2)CC1c1ccc2c(c1)OCO2 (stereo unspecified)	esBAF inh 100, Wnt act inconclusive (no result: MITF TRPM1 HTS)
C=C(C)CSc1nnc([C@@H]2CCCN2)o1	none (no result: esBAF inh)
CC(C)(CNC(=O)c1cc([N+](=O)[O-])ccc1N1CCC(Cc2ccccc2)CC1)N1CCOCC1	none
CC(C)Nc1nc(NC(C)C)nc(SCCOC(=O)Nc2ccc(Cl)cc2Cl)n1	none (no result: esBAF inh)
COc1ccc(C(=O)COc2ccc(C)cc2NC(C)=O)cc1	Wnt act 56 (no result: esBAF inh, MITF TRPM1 HTS)
